High-throughput results: PubChem, Broad Institute
mut p53 SMM – binds human mutant p53 on microarray. small molecule microarray binding, anti-GST fluorescence. AID 624136. hit rate 0.4% among 17,000. calls only;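 active means compounds whose four printed spots each glow above background more than chance allows, each with a p-value under 7%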
c-Myc SMM – c-Myc (human) binding; small molecule microarray, His-c-Myc binding, anti-His fluorescence; calls only; hit rate 1.5% among 17,000; AID 624141;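 active means spot fluorescence over background with P-value below 7% in all four replicate spots, showing protein binding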
NFkB binder – binders of human NF-kappa-B p105 | calls only | AID 624139 | hit rate 1.3% among 17,000 | P19838 | Small molecule microarray, anti-His fluorescence binding;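 active means spot fluorescence over background significantly raised, with a chance value under 7% in all four replicate spots of the compound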;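 further: probe protein is his-tagged human p50 processed subunit at 1 µg/ml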
STAT3 SMM – binders of human STAT3; P40763; Small molecule microarray, His-STAT3 binding, anti-His fluorescence; calls only; hit rate 0.2% among 17,000; AID 624138;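 active means compounds whose four printed spots each show fluorescence over background unusually high for their array block, chance value under 7%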
Of the large screens only hits and unclear results are named; the others gave an inactive call. Hits are enriched below; roughly 2.1% of the tested compounds scored in any of these assays.

C[C@@H]1CN([C@H](C)CO)C(=O)c2cc(NC(=O)NC3CCCCC3)ccc2O[C@@H]1CN(C)C(=O)NC1CCCCC1	none
CCCC(NS(=O)(=O)c1ccc(C)cc1)C(=O)O (centres undefined)	c-Myc SMM active
CC1(C)CC[C@]2(C(=O)O)CC[C@]3(C)C(=CCC4[C@@]5(C)CC[C@H](O[C@@H]6O[C@H](C(=O)O)[C@@H](O[C@@H]7OC[C@@H](O)[C@H](O)[C@H]7O)[C@H](O)[C@H]6O)C(C)(C)C5CC[C@]43C)C2C1 (some centres undefined)	c-Myc SMM active, NFkB binder active
O=C(Nc1ccccc1)N[C@H](Cc1ccccc1)Cn1cc(CN2C(=O)COC[C@H]2c2ccccc2)nn1	mut p53 SMM active
CCCCn1c2ccccc2c2nnc(SCCN3CCOCC3)nc21	mut p53 SMM active
C[C@H](CO)N1C[C@H](C)[C@@H](CN(C)CC2CC2)OCCCC[C@H](C)Oc2ccc(NC(=O)Nc3cccc4ccccc34)cc2C1=O	NFkB binder active
C[C@H](CO)N1C[C@H](C)[C@H](CN(C)Cc2ccccc2)OCCCC[C@H](C)Oc2ccc(NS(=O)(=O)c3ccccc3)cc2C1=O	mut p53 SMM active
C[C@@H]1CN([C@@H](C)CO)C(=O)c2cc(NC(=O)Nc3cccc4ccccc34)ccc2O[C@@H](C)CCCCO[C@@H]1CN(C)C	none
O=C1O[C@@H](c2ccccc2)[C@@H](c2ccccc2)N2[C@@H](c3ccc(O)cc3)[C@]3(C(=O)Nc4ccc(C#CC5(O)CCCCCC5)cc43)[C@@H](C(=O)N3CCCCCCC3)[C@H]12	STAT3 SMM active
COc1ccc(C#Cc2ccc3c(c2)[C@]2(C(=O)N3)[C@H](c3ccc(OCCO)cc3)N3[C@H](c4ccccc4)[C@H](c4ccccc4)OC(=O)[C@H]3[C@@H]2C(=O)Nc2nc3ccccc3s2)cc1	NFkB binder active
CC(=O)Nc1ccc(NC(=O)CSc2nnc3c4ccccc4n(C)c3n2)cc1	none
COc1ccc(C(CC(=O)O)C(=O)O)cc1OC (centres undefined)	none
C[C@@H]1CN([C@@H](C)CO)C(=O)c2cc(NC(=O)NC3CCCCC3)ccc2O[C@H]1CN(C)C(=O)NC1CCCCC1	c-Myc SMM active
C[C@@H]1CCCCO[C@H](CN(C)C(=O)CCC(F)(F)F)[C@@H](C)CN([C@H](C)CO)C(=O)c2cc(NC(=O)CCC(F)(F)F)ccc2O1	mut p53 SMM active, c-Myc SMM active, NFkB binder active
O=C1O[C@H](c2ccccc2)[C@H](c2ccccc2)N2[C@H]1[C@@H](C(=O)N1CCCCCCC1)[C@]1(C(=O)Nc3ccc(C#CC4=CCCCC4)cc31)[C@H]2c1ccc(OCCO)cc1	mut p53 SMM active, c-Myc SMM active, NFkB binder active
C[C@H]1CCCCO[C@@H](CN(C)C(=O)C2CCCCC2)[C@@H](C)CN([C@@H](C)CO)C(=O)c2cc(NS(=O)(=O)c3ccccc3)ccc2O1	none
C[C@@H]1CN([C@@H](C)CO)C(=O)c2cc(NC(=O)CCC(F)(F)F)ccc2O[C@@H](C)CCCCO[C@H]1CN(C)C(=O)CCC(F)(F)F	NFkB binder active
CC1(C)CC[C@]2(C(=O)OC3OC(CO)C(OC4OC(CO)C(O)C(O)C4O)C(O)C3O)CC[C@]3(C)C(=CCC4[C@@]5(C)CC[C@H](OC6OC(C(=O)O)C(O)C(O)C6O)C(CO)(CO)C5CC[C@]43C)[C@@H]2C1 (some centres undefined)	none
COc1ccc(NC(=O)Cn2c(-c3ccccc3)nc3sc4c(c3c2=O)CCCC4)cc1	none
O=C1O[C@H](c2ccccc2)[C@H](c2ccccc2)N2[C@H]1[C@@H](C(=O)N1CCCCCCC1)[C@]1(C(=O)Nc3ccccc31)[C@H]2c1ccc(O)cc1	mut p53 SMM active, c-Myc SMM active, NFkB binder active
CC(=O)OC1C(C)OC(OC2C(CO)OC(OC(=O)[C@]34CCC(C)(C)CC3C3=CCC5[C@@]6(C)CC[C@H](OC7OC(CO)C(OC8OC(CO)C(OC9OCC(O)C(O)C9O)C(O)C8O)C(O)C7O)[C@@](C)(CO)C6CC[C@@]5(C)[C@]3(C)CC4)C(OC3OC(C)C(O)C(O)C3O)C2O)C(O)C1O (some centres undefined)	c-Myc SMM active, NFkB binder active
CC1OC(OC2C(OC(=O)C34CCC(C)(C)CC3C3=CCC5C6(C)CCC(OC7OC(CO)C(OC8OC(C(=O)O)C(OC9OCC(O)C(O)C9O)C(O)C8O)C(O)C7O)C(C)(CO)C6CCC5(C)C3(C)CC4)OC(COC3OCC(O)C(O)C3O)C(O)C2O)C(O)C(O)C1O (centres undefined)	none
C[C@@H]1CN([C@@H](C)CO)C(=O)c2cc(N(C)C)ccc2O[C@@H](C)CCCCO[C@H]1CN(C)C(=O)Nc1cccc2ccccc12	c-Myc SMM active
CNC(=O)CN(c1ccccc1)S(=O)(=O)c1ccc(F)cc1	none
O=C1O[C@H](c2ccccc2)[C@H](c2ccccc2)N2[C@H]1[C@@H](C(=O)N1CCCCCCC1)[C@]1(C(=O)Nc3ccc(C#CC4(O)CCCCCC4)cc31)[C@H]2c1ccccc1OCCO	mut p53 SMM active
